Results as given in the supplement of paper PMC4840960.
Structures can show the parent of a compound that is named as a salt. ± gives the standard deviation of the averaged measurements.

Columns and labels:
[1] = test system: E18 rat cortical neuron-glia co-culture; experiment: fiber score / MBP score (myelination specific beyond OL differentiation) (ratio); higher = more myelination-specific MBP alignment; settings: treatment time: 8 days (DIV5-DIV13)
Procedure, shortened: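 The measure is the ratio of fiber score to MBP score, where fiber score is continuous MBP fiber length per Olig2+ nucleus and MBP score is thresholded MBP area × intensity per Olig2+ nucleus. Primary E18 rat cortical co-cultures received library compounds at 1 or 5 µM in myelination medium from DIV5 to DIV13, then were fixed in 4 % paraformaldehyde and stained for MBP, Olig2 and DAPI before analysis of four 10X fields per well in duplicate wells.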

[2] = test system: E18 rat cortical neuron-glia co-culture; experiment: myelination (MBP fiber length per Olig2+ nucleus), % of 1 µM DAPT response (DMSO = 0) (% of DAPT); higher = more myelination, active = 50 or more; settings: treatment time: 8 days (DIV5-DIV13)
Procedure, shortened: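 The myelination value was the continuous straight MBP fiber length per Olig2+ nucleus, scaled between 0.1 % DMSO (0) and a 1 µM positive control (100). It was measured in primary E18 rat cortical co-cultures treated with library compounds at 1 or 5 µM in myelination medium from DIV5 through DIV13. Cells were fixed in 4 % paraformaldehyde and stained for MBP, Olig2 and DAPI, and four 10X fields per well were imaged in duplicate wells.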

| Structure (SMILES) | fiber score / MBP score ([1]; 1 µM) | fiber score / MBP score ([1]; 5 µM) | myelination ([2]; 1 µM) | myelination ([2]; 5 µM) |
| --- | --- | --- | --- | --- |
| CC[C@@H]1C=CC=CC[C@H](C)[C@@H](O)[C@@H](C)C(=O)[C@H](C)[C@@H](O)[C@H](C)C(=O)[C@H](C)[C@@H](O)[C@H](C)C=CC(=O)O[C@H]2[C@@H](C)[C@@H](CC1)O[C@@]1(CC[C@@H](C)[C@@H](C[C@H](C)O)O1)[C@@H]2C [Oligomycin C] | 0.799 | 1.11 | -6.58 (inactive) | 47.7 (inactive) |
| O=C1Nc2ccc(Cl)cc2C(c2ccccc2Cl)=NC1O (centres undefined) [Lorazepam] | 0.711 | 1.13 | -14.7 (inactive) | 15 (inactive) |
| NCCc1ccccn1 [2-(2-aminoethyl)pyridine] | 0.847 | 0.699 | -7.37 (inactive) | -9.08 (inactive) |
| CC(C)(O)[C@@H]1[C@H]2OC(=O)[C@@H]1[C@]1(O)C[C@H]3O[C@]34C(=O)O[C@H]2[C@]14C [Picrotin] | 0.632 | 0.797 | -12.7 (inactive) | -5.47 (inactive) |
| CC(=O)O[C@H]1C[C@@H]2CC[C@@H]3[C@H](CC[C@@]4(C)[C@H]3C[C@H]([N+]3(C)CCCCC3)[C@@H]4OC(C)=O)[C@@]2(C)C[C@@H]1[N+]1(C)CCCCC1 [Pancuronium] | 0.692 | 1.04 | -11 (inactive) | 2.32 (inactive) |
| CN1C(=O)CN=C(c2ccccc2)c2cc(Cl)ccc21 [Diazepam] | 0.832 | 0.879 | -8.32 (inactive) | -9.05 (inactive) |
| COc1ccc2c(c1)[C@]13CCCC[C@@H]1[C@H](C2)N(C)CC3 [Dextromethorphan] | 1.19 | 0.893 | 5.05 (inactive) | 1.54 (inactive) |
| COc1cc([C@@H]2c3cc4c(cc3[C@H](O)[C@H]3COC(=O)[C@H]23)OCO4)cc(OC)c1OC [Podophyllotoxin] | 0.393 | 0.31 | -13.9 (inactive) | -15.8 (inactive) |
| CCCC(C)(COC(N)=O)COC(=O)NC(C)C (centres undefined) [Carisoprodol] | 0.713 | 0.796 | -13 (inactive) | -11.9 (inactive) |
| CS(=O)(=O)Nc1ccc(Cc2noc(-c3ccc4[nH]cc(CCN)c4c3)n2)cc1 | 0.563 | 0.612 | -19.6 (inactive) | -17.8 (inactive) |
| CN1CCN(C(=O)O[C@H]2c3nccnc3C(=O)N2c2ccc(Cl)cn2)CC1 [Eszopiclone] | 0.461 | 0.876 | -5.43 (inactive) | 15.5 (inactive) |
| C[C@]12CC[C@H]3[C@@H](CCC4=CC(=O)CC[C@@H]43)[C@@H]1CC[C@@H]2O [Nandrolone] | 0.984 | 0.883 | -3.41 (inactive) | -16.8 (inactive) |
| CN1[C@@H]2CC[C@H]1C[C@@H](OC(=O)[C@H](CO)c1ccccc1)C2 [Hyoscyamine] | 0.631 | 0.692 | -15.1 (inactive) | -12.5 (inactive) |
| COc1ccc(C(CN(C)C)C2(O)CCCCC2)cc1 (centres undefined) [Venlafaxine] | 0.576 | 1.02 | -11.7 (inactive) | -3.31 (inactive) |
| C[C@]12CCC(=O)C[C@@H]1CC[C@@H]1[C@@H]2CC[C@@]2(C)[C@H]1CC[C@]2(C)O [Mestanolone] | 0.746 | 0.854 | -21.8 (inactive) | -14.6 (inactive) |
| CCOC(=O)c1cncn1[C@H](C)c1ccccc1 [Etomidate] | 0.772 ± 0.06 | 0.987 ± 0.1 | -14.6 (inactive) | 6.64 (inactive) |
| C[N+]1(CCC(C(N)=O)(c2ccccc2)c2ccccc2)CCCCC1 [Fenpiverinium] | 1.01 | 1.19 | 4.83 (inactive) | 191 |
| O=C(O)CCCc1ccc(N(CCCl)CCCl)cc1 [Chlorambucil] | 0.893 | 0.615 | -6.49 (inactive) | -17 (inactive) |
| Oc1ccc2c3c1O[C@H]1c4[nH]c5ccccc5c4C[C@@]4(O)[C@@H](C2)N(CC2CC2)CC[C@]314 [Naltrindole] | 0.716 | 0.673 | -32.5 (inactive) | -19 (inactive) |
| Oc1cc2c(cc1O)[C@H]1c3ccccc3CN[C@@H]1CC2 (racemic) [Dihydrexidine] | 1.05 | 3.38 | -4.93 (inactive) | -20.9 (inactive) |
| Oc1cc(Cl)ccc1Oc1ccc(Cl)cc1Cl [Triclosan] | 1.18 | – | 26.5 (inactive) | – |
| CN1CC[C@]23c4c5ccc(O)c4O[C@H]2c2[nH]c4ccccc4c2C[C@@]3(O)[C@H]1C5 [Oxymorphindole] | 0.883 | – | 97 | – |
| C[C@H]1CCC[C@H](O)CCCCCc2cc(O)cc(O)c2C(=O)O1 [Zeranol] | 0.788 | 0.876 | -13.7 (inactive) | -5.48 (inactive) |

| Structure (SMILES) | fiber score / MBP score ([1]; 1 µM) | fiber score / MBP score ([1]; 5 µM) | myelination ([2]; 1 µM) | myelination ([2]; 5 µM) |
| --- | --- | --- | --- | --- |
| CN1[C@@H]2C[C@@H](OC(=O)[C@H](CO)c3ccccc3)C[C@H]1[C@@H]1O[C@@H]12 [Scopolamine hydrobromide] | 0.649 | 0.821 | -49.5 (inactive) | -31.2 (inactive) |
| CCOC(=O)C1(c2ccccc2)CCN(CCC(C#N)(c2ccccc2)c2ccccc2)CC1 [Diphenoxylate] | 0.738 | 0.867 | -12.3 (inactive) | 11.5 (inactive) |
| C[C@]12Cc3c[nH]nc3C[C@@H]1CC[C@@H]1[C@@H]2CC[C@@]2(C)[C@H]1CC[C@]2(C)O [Stanozolol] | 0.697 | – | -13.6 (inactive) | – |
| CN1CC[C@@H](c2ccc(F)cc2)[C@H](COc2ccc3c(c2)OCO3)C1 [N-Methylparoxetine] | 0.423 | 0.379 | -58.7 (inactive) | -60.5 (inactive) |
| CNC1CC(c2ccc(Cl)c(Cl)c2)c2ccccc21 (centres undefined) [Indatraline] | 0.417 | – | -58 (inactive) | – |
| CCN(C(C)=O)c1cccc(-c2ccnc3c(C#N)cnn23)c1 [Zaleplon] | 0.794 | 1.2 | -13.6 (inactive) | 16 (inactive) |
| C[C@]12CC[C@H](O)CC1=CC[C@@H]1[C@@H]2CC[C@@]2(C)[C@H]1CC[C@]2(C)O [Methandriol] | 0.712 | 0.961 | -15.9 (inactive) | -4.34 (inactive) |
| COc1cccc(C2(O)CCCCC2CN(C)C)c1 (centres undefined) [Tramadol] | 0.793 | 0.749 | -12.4 (inactive) | -7.33 (inactive) |
| c1ccc2c3c([nH]c2c1)CNCC3 [Tryptoline] | 0.757 | 0.905 | -12 (inactive) | -4.44 (inactive) |
| CNCC(O)c1ccc(O)cc1 (centres undefined) [Synephrine] | 0.822 | 0.702 | -6.47 (inactive) | -10.5 (inactive) |
| O=c1c2ccccc2[se]n1-c1ccccc1 [Ebselen] | 2.01 | – | 8.33 (inactive) | – |
| CCC1(c2ccc(N)cc2)CCC(=O)NC1=O (centres undefined) [Aminoglutethimide] | 0.845 | 0.779 | -5.42 (inactive) | -5.16 (inactive) |
| C[C@]12CC[C@H](O)CC1=CC[C@@H]1[C@@H]2CC[C@]2(C)C(=O)CC[C@@H]12 [Dehydroepiandrosterone] | 1.25 | 0.965 | 18.9 (inactive) | -6.07 (inactive) |
| COc1ccc2[nH]cc(C3=CCNCC3)c2c1 | 0.706 | 0.448 | -14.7 (inactive) | -24.2 (inactive) |
| NC(=O)C[S+]([O-])C(c1ccccc1)c1ccccc1 (centres undefined) [Modafinil] | 0.88 | 0.861 | -9.51 (inactive) | -26.7 (inactive) |
| CN(C)C(=O)Oc1ccc[n+](C)c1 [Pyridostigmine Bromide] | 0.691 | 0.895 | -14.3 (inactive) | -8.88 (inactive) |
| CN1C(=O)CN=C(c2ccccc2)c2cc([N+](=O)[O-])ccc21 [Nimetazepam] | 0.743 | 0.878 | -11 (inactive) | -8.49 (inactive) |
| c1cncc([C@@H]2CCCN2)c1 [Nornicotine] | 0.765 | 0.836 | -20.2 (inactive) | -19 (inactive) |
| O[C@@H]1CCCC[C@H]1N1CCC(c2ccccc2)CC1 (racemic) [Vesamicol] | 0.528 | 0.361 | -34.6 (inactive) | -46 (inactive) |
| CC(C)CC(N(C)C)C1(c2ccc(Cl)cc2)CCC1 (centres undefined) [Sibutramine] | 0.819 ± 0.34 | 1.02 ± 0.064 | -9.43 (inactive) | -0.392 (inactive) |
| Cc1nnc2n1-c1ccc(Cl)cc1C(c1ccccc1)=NC2 [Alprazolam] | 0.628 | 0.823 | -26.1 (inactive) | -17.4 (inactive) |
| Oc1ccc2c3c1O[C@H]1[C@@H](O)CC[C@@]4(O)[C@@H](C2)N(CC2CCC2)CC[C@]314 [Nalbufina] | 0.796 | 0.955 | -19 (inactive) | -7.9 (inactive) |
| CC(C)c1cccc(C(C)C)c1O [Propofol] | 0.782 | 0.895 | -3.16 (inactive) | -2.27 (inactive) |
